Compound activity from PubChem.
A selection: hits, their analogues and other compounds. The true share with any hit is near 21%.
NS1 inh – inhibitors of influenza NS1 protein function; Potency, µM (series often up to 46.1 µM); 270,000 compounds, 0.4% hits; calls by dose curve; further: actives are rising curves; nearly all actives have a fitted effect of over 50% in size
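Growth recovery, yeast-based: influenza A NS1 expressed in S. cerevisiae causes slow growth, and suppressors are detected by OD600. The parent strain without NS1 is used as positive control.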
Shiga inhibitor – inhibitors of Shiga toxin in Vero cells. 290,000 compounds, 9.2% hits. Vero cells, Shiga toxin protein synthesis inhibition reporter. inhibition, % at 38.7 µM; in the data active means inhibition mostly above about 28%, no sharp cut-off; inactive means mostly below about 43%
Pf growth 48h – inhibits P. falciparum growth in the first generation, 48 h; P. falciparum luciferase growth in erythrocytes, 48 h; Potency, µM (titrated, usually from 28.7 µM), most hits filed as inhibitors; 310,000 compounds, 5.9% hits
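Cell-based growth assay: transgenic P. falciparum expressing firefly luciferase, cultured in red cells within RPMI 1640 containing 0.5% w/v Albumax, 24 mM bicarbonate and gentamycin. A drop in luciferase activity indicates inhibition.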
Pf growth 96h – inhibits malaria parasite growth, 96 h | P. falciparum luciferase reporter growth, 96 h | Potency, µM (top dose mostly 28.7 µM), hits mostly inhibitors | 320,000 compounds, 6.9% hits | AID 504834
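Parasite growth measured via integrated firefly luciferase reporter in P. falciparum. Infected erythrocytes at 2% hematocrit, 0.05% parasitemia final were treated 96 hours at 37 C under 5% CO2, and luminescence was read.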
CHX counter – affects cycloheximide protein synthesis inhibition readout, counter-screen. cell reporter, cycloheximide protein synthesis inhibition counterscreen. max response, %. 300,000 compounds, 12% hits. AID 2314; in the data active means max response mostly above about 13%, no sharp cut-off; inactive means mostly below about 14%; further: read at 38.3 µM for the half of the compounds with a filed dose
A number is an active result; i = inactive; ? = inconclusive; nt = no result shown; + = active, no number; [ ] = remark or other dose. Unless noted, the call rests on the fitted dose curve; in most records, active means well fitted inhibition curve with a large enough effect; inconclusive means small, poorly fitted or top-dose-only effect, or another doubt; inactive means no such curve, though single readings can be large or run the other way.

SMILES	NS1 inh	Shiga inhibitor	Pf growth 48h	Pf growth 96h	CHX counter
CCOC(=O)c1ccc(NC(=O)CCOc2ccccc2)cc1	i	i	nt	i	i
CC(=O)Nc1c(C)ccc(S(N)(=O)=O)c1C	i	i	i	i	i
COc1ccc(C(=O)Nc2ccc(OCC(=O)N3CCOCC3)cc2)c(OC)c1OC	?	i	i	?	20.8
COc1ccc(N2CCN(C(=O)COCc3cc(-c4ccc5c(c4)OCO5)on3)CC2)cc1	i	i	i	?	i
O=C(CSc1ccccc1)N1CCC2(CC1)OCCO2	i	54	i	nt	36
Nc1nc2c(F)cccc2s1	i	i	i	i	i
CCOc1ccc(NC(=O)C2CCCN(S(=O)(=O)c3cccc4nsnc34)C2)cc1 (configuration not stated)	i	i	?	nt	i
CC(C)C(=O)NC(c1ccc(N(C)C)cc1)c1c(O)ccc2ccccc12 (configuration not stated)	i	i	?	?	i
O=C(O)c1cc(-c2ccc3c(c2)OCO3)nc2ccccc12	i	i	nt	8.28µM	i
Cc1cccc(N2C(=O)SC(N(C)c3ccccc3)C2=O)c1 (configuration not stated)	i	i	i	i	i
COc1ccc(C)cc1S(=O)(=O)N(CC(=O)NC1CCCC1)c1ccc(F)cc1	i	i	i	9.28µM	i
BrCCOCCOc1ccc2ccccc2c1	i	i	i	i	65
CCCCOc1ccc(/C=C/C(=O)NCCc2nc3ccccc3[nH]2)cc1	i	i	?	12µM	i
Cc1ccc(NC(=O)CN(C)CC(=O)N(C)Cc2ccccc2)cc1	nt	nt	?	i	nt
Cc1cccc(OCCSc2nc(N)cc(N)n2)c1	i	45	i	i	20
CCCCN(C)CCC(=O)Nc1ccc2c(c1)CCC2	i	i	?	i	i
CN1CCc2c(sc3nc(SCC(=O)N4CCOCC4)nc(N)c23)C1	?	i	?	i	i
C/C(=N\NS(=O)(=O)c1ccc(C)c([N+](=O)[O-])c1)c1cc2ccccc2o1	i	i	nt	i	i
O=C(NCC1CC1(Cl)Cl)Nc1ccc(Cl)c(Cl)c1 (configuration not stated)	i	94	?	?	i
Cc1ccccc1C(=O)NCC(=O)OC(C)C(=O)NC(C)CCc1ccccc1 (configuration not stated)	nt	nt	?	12µM	nt
Cc1ccc(CNc2oc(-c3cccs3)nc2C#N)cc1	i	i	i	?	i
CCOC(=O)c1cc(C)sc1NC(=O)c1ccc(Cl)s1	i	i	i	nt	i
O=C(CN1CCCC1)Nc1ccc(OCc2ccccc2)cc1	i	i	i	i	27
c1csc(-c2noc(COc3ccc4c(c3)CCCC4)n2)c1	i	89	i	?	41
CCOc1cc(C(=S)N2CCOCC2)ccc1OC(=O)c1ccc(C)cc1	i	i	i	i	i
SMILES	NS1 inh	Shiga inhibitor	Pf growth 48h	Pf growth 96h	CHX counter
Cc1nc(N/N=C/c2ccc(Br)cc2)cc(N2CCOCC2)n1	i	i	?	?	i
COC(=O)c1ccccc1NC(=O)C1CC(c2ccc(F)cc2)=NO1 (configuration not stated)	i	i	i	10µM	i
CCOC(=O)CSc1nnc2c3ccccc3n(C)c2n1	i	i	i	?	i
CC(=O)Nc1ccccc1NC(=O)C/C(C)=N/NC(=O)c1cccnc1	i	48	i	?	i
CCCCOc1c(Br)cc(CNCCCN2CCOCC2)cc1OC	i	i	13.1µM	10.4µM	i
COc1cc(/C=N/NC(=O)CC23CC4CC(CC(C4)C2)C3)cc(Br)c1OCC(=O)N(C)C	i	i	13.1µM	?	i
OC(CC1CC12c1ccccc1-c1ncccc12)(c1ccccc1)c1ccccc1 (configuration not stated)	i	i	nt	0.828µM	i
Cc1cc(-c2nn3c(-c4ccccc4)nnc3s2)c2ccccc2n1	i	i	?	i	i
Clc1ccc2nc(-c3ccncc3)cc(-c3ccccc3)c2c1	i	i	i	?	i
O=C(NC1CCCCC1)Oc1cccc2ccccc12	i	i	i	i	i
COc1ccccc1C(=O)NCCC(=O)N1CC=C(c2ccccc2)CC1	nt	nt	12µM	?	nt
CN(C)c1ccc(/C=N\NC(=O)CC#N)cc1	nt	35	i	i	i
CC(=O)N1N=C(c2cccnc2)OC1c1ccc(C(C)C)cc1 (configuration not stated)	i	i	i	i	i
CCc1cccc(NC(=O)CCCn2nc(CC)n3c(cc4occc43)c2=O)c1	i	i	?	11.7µM	i
O=C(O)CCC(=O)Nc1ccccc1C(=O)NCCc1ccccc1	i	73	i	i	45
CC(Oc1ccc(F)cc1)C(=O)Nc1cc(S(=O)(=O)N2CCOCC2)ccc1N1CCCCC1 (configuration not stated)	nt	nt	4.7µM	3.3µM	nt
CCc1ccc(N=Nc2ccc(O)c3[nH]cnc23)cc1	nt	nt	i	i	nt
CN(C)c1ccc(/C=C/c2nnnn2-c2ccccc2)cc1	i	108	i	13µM	61
CN(C)CCCOc1ccc2c(c1)Sc1ccccc1CC2=O	i	i	i	i	21
COCCCn1c(SCC(=O)Nc2cccc(C(=O)OC)c2)nnc1-c1ccncc1	i	i	i	?	i
O=C(/C=C/c1cccc(Oc2ccccc2)c1)N1CCOCC1	i	86.3	i	i	33.8
CCN(CC)c1ccc2cc(-c3nnc(-c4ccncc4)o3)c(=O)oc2c1	i	+	i	i	i
NCCCC[C@H]1CNC(=O)C(=O)N1CCc1cccc2ccccc12	i	i	i	i	i
Fc1ccc(/C=N/N2CCOCC2)c(F)c1	nt	i	i	i	21
Cc1cccc(Oc2nc(CN3CCOCC3)nc3sc4c(c23)CCCC4)c1	i	i	10µM	?	i
Cc1c(C(=O)NCc2cccs2)oc2ccccc12	i	30	i	nt	19
O=C(O)c1ccc2c(c1)C(=O)N([C@H](Cc1ccc(O)c(O)c1)C(=O)O)C2=O	nt	i	i	i	i
